Most compounds without a hit are left out; they make up all but 10% or so of the library.
Mm-Cpn inhibitor: M. maripaludis TRiC chaperonin inhibition; Potency, µM (highest dose often 76.9 µM), for the others: at the highest dose activity, negative = inhibition, usual class: inhibitors; AID 504842; purified Mm-Cpn ATPase, ADP Transcreener TR-FRET; actives 0.031% (n = 330,000); also: potency is read from the fitted curve at half-maximal effect; nearly all actives have a fitted effect of over 80% in size
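Purified archaeal Mm-CPN (25nM final) preincubated 10 min at 37degC with compound, then 10uM ATP for 30 min at 37degC; ADP measured by HTRF Transcreener TR-FRET; buffer 30 mM TRIS pH 7.4, 100mM KCl, 5mM MgCl2, 1mM DTT.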
PLK1 PBD inh: blocks phosphopeptide binding to human PLK1 polo-box domain; actives 2.8% (n = 360,000); Plk1 PBD binding of FITC phosphopeptide, fluorescence polarization; P53350; Potency, µM, for the others: max response, negative = inhibition, usual class: inhibitors; also: potency is read from the fitted curve at half-maximal effect; series mostly up to about 57 µM; nearly all actives have a fitted effect of over 65% in size
Target sequence (P53350 whole entry, looked up, the tested form may be a part): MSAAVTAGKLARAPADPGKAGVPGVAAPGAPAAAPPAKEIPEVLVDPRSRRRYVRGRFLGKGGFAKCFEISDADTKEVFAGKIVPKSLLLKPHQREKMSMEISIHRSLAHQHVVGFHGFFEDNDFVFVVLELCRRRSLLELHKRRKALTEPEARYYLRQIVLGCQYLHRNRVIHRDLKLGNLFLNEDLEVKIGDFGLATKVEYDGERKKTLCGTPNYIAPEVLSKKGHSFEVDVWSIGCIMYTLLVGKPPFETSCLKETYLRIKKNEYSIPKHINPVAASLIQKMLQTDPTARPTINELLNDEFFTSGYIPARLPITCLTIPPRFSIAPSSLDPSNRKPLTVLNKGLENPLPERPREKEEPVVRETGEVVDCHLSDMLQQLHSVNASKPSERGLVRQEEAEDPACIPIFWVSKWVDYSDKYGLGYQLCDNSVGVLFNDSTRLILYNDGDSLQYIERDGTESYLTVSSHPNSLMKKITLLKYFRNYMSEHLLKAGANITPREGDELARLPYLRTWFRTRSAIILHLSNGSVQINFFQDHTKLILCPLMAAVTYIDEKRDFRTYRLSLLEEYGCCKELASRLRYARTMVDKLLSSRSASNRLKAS
CCT chaperon mod: changes cytosolic chaperonin activity | actives 0.3% (n = 360,000) | AID 651819 | activity change, % (concentration not given with the values), hits read low | purified chaperonin ATPase assay, HTRF ADP detection, 30 min; in the data active = activity change below about -30%
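First, chaperonin was dispensed at 40 nM or 20 nM final depending on batch activity. Next, compounds were pinned at 76 uM and ATP added at 10 uM. After 30 min at 37 °C, ADP detection reagents ran 30 min at ambient temperature.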
VDR inhibitor: inhibitors of human vitamin D receptor; P11473; VDR-SRC2-3 peptide fluorescence polarization, 2 h; Potency, µM, for inactives: max response, negative = inhibition, actives largely listed as inhibitors; actives 0.93% (n = 400,000); AID 504847; also: potency is read from the fitted curve at half-maximal effect
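The screen uses fluorescence polarization to detect compounds that interfere with recruitment of the SRC2-3 coactivator peptide to VDR; plates are read after 2 h at room temperature.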
G9a block: G9a (human) methyltransferase inhibition | Q96KQ7 | G9a H3K9 monomethylation, AlphaScreen, 2 h | Potency, µM (highest dose often 102 µM), for inactives: top-dose activity, negative = inhibition, actives largely listed as inhibitors | actives 8.8% (n = 350,000) | AID 504332; also: potency is read from the fitted curve at half-maximal effect; nearly all actives have a fitted effect of over 75% in size
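Quantitative HTS format: methyltransferase activity on a biotin-tagged H3K9 peptide is measured by AlphaScreen, using a rabbit anti-monomethyl-H3K9 antibody with streptavidin donor and anti-IgG acceptor beads. Final levels are 20 nM enzyme, 500 nM peptide, 20 uM SAM; 2 h RT.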
Sfp PPTase inh: Sfp phosphopantetheinyl transferase inhibition; Biochemical Sfp PPTase activity, qHTS; AID 1490; actives 3.5% (n = 310,000); Q9F4F7; Potency, µM, for inactives: largest response in the series, negative = inhibition, usual class: inhibitors;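 also: the enzyme is Sfp with the accession as filed and its product quenches rhodamine fluorescence; potency is read from the fitted curve at half-maximal effect; 0% = enzyme reaction without inhibitor and -100% = no enzyme wells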
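Reaction rates are the 30-min fluorescence difference (ex 525, em 598 nm) in wells containing 15 nM Sfp, 5 uM rhodamine-CoA and 12.5 uM BHQ-2-YbbR at pH 7.6 with 10 mM MgCl2.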
Active calls of the source: *; ? = inconclusive; · = not tested or not shown; ! = repeats disagree; [ ] = remark or other dose. Unless noted, calls follow the shape of the dose curve; as a rule, active = well fitted curve in the direction sought with a large enough effect; inconclusive = small, poorly fitted or top-dose-only effect, or another doubt; inactive = no such curve, though single readings can be large; an effect the other way counts as inactive or inconclusive. Unless noted, % is scaled to controls: 0 for no effect and ±100 for the full control effect.

SMILES | Mm-Cpn inhibitor | PLK1 PBD inh | CCT chaperon mod | VDR inhibitor | G9a block | Sfp PPTase inh
CCN(CC)S(=O)(=O)c1nnc(NC(=O)c2ccc(Br)cc2)s1 | · | · | · | 17% | -20%[59 µM] | ·
COc1cc(NS(=O)(=O)c2ccc(NC(=S)NC(=O)c3sc4ccccc4c3Cl)cc2)ncn1 | -14% | 15µM* | 0 | ? | ? | -30%
COc1ccc(N2CCN(C(=O)c3oc4ccccc4c3NC(=O)Cc3cccc(OC)c3)CC2)cc1 | -1% | -3% | 0 | -21% | 40µM* | 9%
O=C1c2ccccc2C(Nc2ccc(S(=O)(=O)N3CCOCC3)cc2)N1Cc1ccco1 (stereo not given) | 2% | -19% | -3 | -4% | ? | -5%
CCOc1ccc(CCNC(=O)CSc2nc3ccccc3nc2Cc2ccc(C)cc2)cc1OCC | · | · | · | -7% | ? | ·
CC(=O)Nc1ccc(NC(=O)C(Sc2ccccc2)c2ccccc2)cc1 (stereo not given) | 0% | -13% | 0 | 15% | -11%[12.7 µM] | 10%
C/C(=N\Nc1ccc([N+](=O)[O-])cc1)c1ccc(N)cc1 | 0% | 3% | 1 | -1% | 7.1µM* | ?
CN(C)CCNS(=O)(=O)c1ccc(N2CCc3ccccc32)c([N+](=O)[O-])c1 | -3% | -3% | -1 | -2% | 50µM* | -11%
O=C1NC(=S)SC1=Cc1ccc2c(c1)OCO2 | · | -27% | -2 | -1% | · | ·
CSc1ccccc1NC(=O)CN(C)C(=O)Cn1c(=O)oc2ccccc21 | -1% | -5% | -1 | 15% | 50µM* | ·
CCN(CC)C(=O)CSc1ccc(C(F)(F)F)cc1[N+](=O)[O-] | 1% | -7% | 1 | -5% | 13%[59 µM] | 7%
COc1ccccc1C1CCN(Cc2cccc([N+](=O)[O-])c2)CC1 | 3% | 3% | 0 | -7% | · | -16%
Cc1ccc(SCc2nc3ccccc3n2CC(=O)Nc2ccccc2)cc1 | 2% | 1% | 2 | -7% | 46%[12.7 µM] | 50µM*
COc1cc(Cl)c(C)cc1NC(=O)Cn1cc(S(=O)(=O)N2CCC(C)CC2)c2ccccc2c1=O | · | · | · | -7% | -28%[59 µM] | ·
COc1ccccc1NS(=O)(=O)c1cccc(NC(=O)NCCCl)c1 | 3% | 27µM* | 0 | ? | · | 3%
CCc1ccccc1-n1c(-c2ccncc2)n[nH]c1=S | 4% | -7% | 0 | 0% | 5.6µM* | -14%
CCC(C)C(=O)Nc1nc(-c2ccc3c(c2)NC(=O)CO3)cs1 (stereo not given) | 2% | ? | -3 | ? | ? | 5%
CN(C)/N=C/c1ccc([N+](=O)[O-])cc1[N+](=O)[O-] | 2% | -17% | -1 | -14% | 11µM* | 56µM*
CCc1c(-c2n[nH]c(=S)n2Cc2ccccc2)csc1C | 0% | -11% | -1 | -9% | 2µM* | -11%
Cc1cn2c(=O)cc(COC(=O)c3cccc(NC(=O)C(C)Oc4ccccc4)c3)nc2s1 (stereo not given) | · | · | · | -5% | 23%[59 µM] | ·
C=CCN(CC=C)CCOc1ccc2ccccc2c1 | -7% | -1% | -2 | -9% | 8.9µM* | -6%
CC1CCN(C2=C(NS(=O)(=O)c3ccc(Br)cc3)C(=O)c3ccccc3C2=O)CC1 | 1% | -19% | 0 | -25% | 8.9µM* | 0%
COc1ccc(NC(=O)CN(c2cc(C)cc(C)c2)S(=O)(=O)c2c(C)noc2C)cc1Cl | · | · | · | -3% | 10%[59 µM] | ·
O=c1c(-c2ccco2)[n+]([O-])c2ccccc2n1OCc1c(F)cccc1F | 1% | ? | -2 | 18% | · | 50µM*
S=C(NCc1ccccc1)NCc1ccccc1 | -3% | 0% | 1 | 0% | 7%[59 µM] | -4%
SMILES | Mm-Cpn inhibitor | PLK1 PBD inh | CCT chaperon mod | VDR inhibitor | G9a block | Sfp PPTase inh
Cc1ccc(C(=O)O)cc1NC(=S)NC(=O)c1ccc(-c2ccc(Cl)cc2)o1 | 1% | ? | -4 | -12% | 35µM* | 50µM*
COC(=O)CSc1nc(N2CCCCC2)c2c(c1C#N)CCCC2 | -3% | 24µM* | -2 | -11% | 18%[59 µM] | ?
C[C@@](Cc1ccccc1)(C(=O)O)N1C(=O)c2ccc(C(=O)O)cc2C1=O | 1% | · | · | · | -14%[12.7 µM] | -3%
CCN(Cc1nc(-c2ccc(OC)cc2)oc1C)S(=O)(=O)c1ccc(C)cc1 | · | · | · | 11% | ? | ·
COc1cc(/C=N/Nc2nc3ccccc3[nH]2)cc(OC)c1O | -2% | -13% | 3 | 2% | 28µM* | 14µM*
CO[C@@H]1COC(=O)[C@H](C)NC(=O)[C@@H](C)COC(=O)[C@H](C)NC(=O)C/C=C\[C@H]1C | · | · | · | · | · | -8%
CC1=CC2=NC(=O)/C(=C\c3cccn3CCOc3ccccc3C)C(=N)N2O1 | 4% | 27µM* | 1 | -10% | -49% | -5%
COc1cccc(CNC(=O)CCn2nc(C)c3c(C)n(-c4ccccc4)nc3c2=O)c1 | · | · | · | 19% | -14%[59 µM] | ·
O=[N+]([O-])c1cc(C(F)(F)F)ccc1Sc1ccc2ccccc2n1 | 0% | 30µM* | 2 | -26% | 40µM* | ?
CN(C)CCn1c2c(c(SCC(=O)Nc3ccc(F)cc3F)nc1=O)CCC2 | · | · | · | -4% | -2%[59 µM] | ·
O=C(O)CN1C(=O)/C(=C2\SC(=S)N(C(Cc3ccccc3)C(=O)O)C2=O)c2ccccc21 (stereo not given) | 0% | -15% | -2 | 3% | 50µM* | 7%
O=c1n(-c2ccccc2)c(=O)n2n1CC[C@H]1/C(=N\OCc3ccccc3)[C@H]3O[C@@H]3[C@@H](O)[C@@H]12 | · | · | · | · | · | 5%
COc1ccc(Nc2ncccc2C(=O)Nc2ccccc2)cc1 | -1% | 2.7µM* | -2 | -27% | ? | -13%
Cc1cccc(N2CCN(C(=O)Nc3cn(CC(C)C)c(=O)c4ccccc34)CC2)c1C | · | · | · | 12% | ? | ·
CO[C@@H]1COC(=O)C/C=C\[C@@H](C)[C@H](OC)COC(=O)C/C=C\[C@H]1C | · | · | · | · | · | 11%
O=C(CSc1nnc(NC(=O)C2CC(=O)N(c3ccc(F)cc3)C2)s1)NC1CCCC1 (stereo not given) | 1% | 4% | 0 | -19% | 25µM* | -20%
COc1ccc(-c2cc(OC(=O)c3cccc(Cl)c3)c3c(C)oc(C)c3c(=O)c2)cc1 | · | · | · | ? | 14µM* | ·
COc1cccc(NC(=O)Cn2c(=O)n(-c3ccc(CC(=O)NCC4CCCO4)cc3)c(=O)c3ccccc32)c1 (stereo not given) | · | · | · | -6% | 7%[59 µM] | ·
COc1ccc(CN2CCC(C(N)=O)CC2)cc1OCc1ccccc1 | -3% | 1% | 2 | -15% | · | -16%

Source: PubChem BioAssay (National Center for Advancing Translational Sciences (NCATS))
